Experimental data published in PubChem BioAssay (NCATS).
Records with an inconclusive call do not appear. Active and inactive are the calls of the source. Calls come from the whole dose curve; as a rule, active = well fitted curve in the direction sought with a large enough effect; inconclusive = small, poorly fitted or top-dose-only effect, or another doubt; inactive = no such curve, though single readings can be large; an effect the other way counts as inactive or inconclusive.

Columns and labels:
[1] = biological target: Glutathione peroxidase 1 (Homo sapiens) (UniProt P07203); assay: Primary qHTS Assay for Inhibitors of Recombinant Selenoprotein Glutathione Peroxidase 1 (GPX1) (AID 1845191); note: nearly all actives have a fitted effect of over 65% in size; for activity, negative = inhibition: % is set by controls: 0 for no effect and ±100 for the full control effect
How it was run: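 GR-coupled assay: compounds preincubated 30 min at room temperature with GPX1, then reaction started with CHP; final 10 nM GPX1, 1 mM GSH, 0.5 mM CHP, 0.5 mM NADPH, 100 nM GR, 0.01% BSA, pH 7.5 Tris buffer. NADPH fluorescence (340/450 nm) read at 0 and 15 min.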

[2] = biological target: Phospholipid hydroperoxide glutathione peroxidase GPX4 (Homo sapiens) (UniProt P36969); assay: Primary qHTS Assay for Inhibitors of Recombinant Selenoprotein Glutathione Peroxidase 4 (GPX4) (AID 1845192); note: nearly all actives have a fitted effect of over 65% in size; for activity change, negative = inhibition: series mostly up to about 50 µM; % is set by controls: 0 for no effect and ±100 for the full control effect
How it was run: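 GR-coupled assay: recombinant GPX4 preincubated 30 min with compound at room temperature; final 200 nM GPX4, 1 mM GSH, 0.5 mM cumene hydroperoxide, 0.5 mM NADPH, 100 nM GR, 0.01% BSA, pH 7.5 Tris. NADPH fluorescence (340/450 nm) read at 0 and 15 min.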

[3] = biological target: Luciferin 4-monooxygenase (Photinus pyralis) (UniProt P08659); assay: Primary firefly luciferase (FLuc) qHTS assay for identification of artifact compounds. (AID 1845220); note: nearly all actives have a fitted effect of over 60% in size;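 for activity change, negative = inhibition: series mostly up to about 54 µM; plate controls were DMSO vehicle for no effect and no enzyme for full effect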
How it was run: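 D-luciferin and ATP (10 uM each, final) in Tris acetate buffer pH 7.6 were incubated with compounds for 15 min at room temperature. The reaction was started with 10 nM Photinus pyralis luciferase and luminescence read after 5 min. Percent inhibition was fitted to a 4-parameter Hill equation.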

[4] = Primary fluorescence-based thiol-reactive (MSTI) qHTS assay for identification of artifact compounds. (AID 1845221); note: nearly all actives have a fitted effect of over 65% in size; note: potency is the fitted concentration of half-maximal effect;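 for activity change, negative = thiol reactive: series mostly up to about 54 µM; thiol-reactive compounds lower the probe fluorescence signal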
How it was run: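 In PBS pH 7.4 with 2% DMSO, each compound met 4 uM MSTI for one hour at ambient temperature, shielded from light, before fluorescence detection.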

[5] = test system: Nanoluciferase (engineered Oplophorus gracilirostris luciferase); assay: Primary Nanoluciferase (NLuc) qHTS assay for identification of artifact compounds. (AID 1845222);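 note: series mostly up to about 54 µM; 0% = DMSO and -100% = no enzyme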
How it was run: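 Diluted conditioned medium from NLuc-expressing S16 cells treated with compounds for 15 min at room temperature, then Nano-Glo substrate added; luminescence read after 5 min. Percent inhibition versus no-enzyme and DMSO controls fitted to 4-parameter Hill equation.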

Phospholipid hydroperoxide glutathione peroxidase GPX4 (Homo sapiens), sequence (P36969 whole entry, looked up): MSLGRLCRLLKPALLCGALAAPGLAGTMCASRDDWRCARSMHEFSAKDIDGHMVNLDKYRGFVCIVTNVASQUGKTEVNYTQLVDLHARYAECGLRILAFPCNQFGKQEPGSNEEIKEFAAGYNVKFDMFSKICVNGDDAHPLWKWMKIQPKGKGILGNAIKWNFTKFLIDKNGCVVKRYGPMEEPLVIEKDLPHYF
Glutathione peroxidase 1 (Homo sapiens), sequence (P07203 whole entry, looked up): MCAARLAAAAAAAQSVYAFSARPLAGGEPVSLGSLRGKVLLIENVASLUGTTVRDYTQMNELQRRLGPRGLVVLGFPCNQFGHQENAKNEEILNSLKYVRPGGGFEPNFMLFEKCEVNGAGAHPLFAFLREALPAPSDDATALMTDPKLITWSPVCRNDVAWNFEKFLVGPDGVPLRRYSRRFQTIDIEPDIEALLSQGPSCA

C/C=C/C1=CC2=C(CO1)C(=O)[C@](C)(O)[C@H](OC(=O)c1c(O)cc(OC)c(O)c1C)C2
active: Potency [4] 1.03 µM
inactive: Potency [1] | Potency [2] | Potency [3] | Potency [5]

COc1cc(C2OCC3C(c4ccc(OC5OC(CO)C(O)C(O)C5O)c(OC)c4)OCC23)ccc1O (stereo not given)
inactive: Potency [1] | Potency [2] | Potency [3] | Potency [4] | Potency [5]

C[C@@H]1O[C@@H](OC[C@H]2O[C@@H](OCCc3ccccc3)[C@H](O)[C@@H](O)[C@@H]2O)[C@H](O)[C@H](O)[C@H]1O
inactive: Potency [1] | Potency [2] | Potency [3] | Potency [5]
active: Potency [4] 2.6 µM

CC1CCC2C(C)(C)C(O)CCC2(C)C12Cc1c(O)cc3c(c1O2)C(N)=NC3 (stereo not given)
inactive: Potency [1] | Potency [2] | Potency [3] | Potency [4] | Potency [5]

C[C@@H]1O[C@@H](O[C@H]2[C@H](OC(=O)[C@]34CCC(C)(C)C[C@H]3C3=CCC5[C@@]6(C)C[C@H](O)[C@H](O[C@@H]7O[C@H](CO[C@@H]8OC[C@H](O)[C@H](O)[C@H]8O)[C@@H](O)[C@H](O)[C@H]7O)C(C)(C)C6CC[C@@]5(C)[C@]3(C)C[C@H]4O)OC[C@@H](O)[C@@H]2O)[C@H](O)[C@H](O[C@@H]2OC[C@](O)(CO)[C@H]2O)[C@H]1O[C@@H]1OC[C@H](O)[C@H](O[C@@H]2OC[C@@H](O)[C@H](O)[C@H]2O)[C@H]1O (stereo not given in full)
inactive: outcome [1] inactive [at 9.52 µM] | activity change, negative = inhibition [2] -0.436% [at 9.73 µM] | outcome [3] inactive [at 11.6 µM] | activity change, negative = thiol reactive [4] 452% [at 11.5 µM] | activity, negative = inhibition [5] 3.55% [at 11.6 µM]

CC1CCC2(NC1)OC1C(=O)C3C4CCC5CC(O[C@@H]6O[C@H](CO)[C@@H](O)[C@H](O)[C@H]6O[C@@H]6O[C@@H](C)[C@H](O)[C@@H](O)[C@H]6O)CCC5(C)C4CCC3(C)C1C2C (stereo not given in full)
inactive: Potency [1] | Potency [2] | Potency [3] | Potency [4] | Potency [5]

CN1C(=O)c2ccccc2-n2c(nc3ccccc3c2=O)/C1=C/c1ccccc1
inactive: Potency [1] | Potency [2] | Potency [3] | Potency [4] | Potency [5]

NC1CCC(N[C@@H]2C[C@H]2c2ccccc2)CC1 (stereo not given in full)
inactive: Potency [1] | Potency [2] | Potency [3] | Potency [4] | Potency [5]

CC(=O)OCCC(C)CCC1C(C)(O)CCC2C(C)(C)CCCC21C (stereo not given)
inactive: Potency [1] | Potency [2] | Potency [3] | Potency [4] | Potency [5]

C[C@@H]1CC[C@]2(C(=O)O)CC[C@]3(C(=O)O)C(=CCC4[C@@]5(C)CC[C@H](O[C@@H]6O[C@@H](C)[C@H](O[C@@H]7O[C@H](CO)[C@@H](O)[C@H](O)[C@H]7O)[C@@H](O)[C@H]6O)C(C)(C)C5CC[C@]43C)C2[C@H]1C (stereo not given in full)
inactive: Potency [1] | Potency [2] | Potency [3] | Potency [4] | Potency [5]

CC(=O)O[C@@H]1C[C@@]23C[C@@]24CC[C@H](OC2OC[C@@H](O)[C@H](O)[C@H]2O)C(C)(C)[C@@H]4CC[C@H]3[C@]2(C)CC3OC4(C[C@@H](C)C3[C@@]12C)OCC1(C)OC14 (stereo not given in full)
inactive: Potency [1] | Potency [2] | Potency [3] | Potency [4] | Potency [5]

CC1(C)O[C@]23C[C@H]1C[C@H](OC(=O)c1ccoc1)[C@]2(C)[C@@H](OC(=O)c1ccoc1)CCC3(C)O (stereo not given in full)
inactive: Potency [1] | Potency [2] | Potency [3] | Potency [4] | Potency [5]

O=C(COc1ccc(Cl)cc1)NC1CCC(NC(=O)COc2ccc(Cl)cc2)CC1 (stereo not given)
inactive: Potency [1] | Potency [2] | Potency [3] | Potency [4] | Potency [5]

OC[C@H]1O[C@@H](Oc2ccc3c(c2)OC[C@H]2c4cc5c(cc4O[C@@H]32)OCO5)[C@H](O)[C@@H](O)[C@@H]1O
inactive: Potency [1] | Potency [2] | Potency [3] | Potency [4] | Potency [5]

CC1=C2C3OC(=O)C(C)C3(O)CCC2(C)CCC1=O (stereo not given)
active: Potency [4] 23.8 µM
inactive: Potency [1] | Potency [2] | Potency [3] | Potency [5]

CC(C)(O)c1ccc2c(c1)C(=O)CC1[C@](C)(CO)CCC[C@]21C (stereo not given in full)
inactive: Potency [1] | Potency [2] | Potency [3] | Potency [5]
active: Potency [4] 13.1 µM

C[C@@H]1C[C@H](O)/C=C/[C@H](O)[C@@H](O)CC(=O)O1
inactive: Potency [1] | Potency [2] | Potency [3] | Potency [4] | Potency [5]

CC(C)=CCC[C@](C)(O[C@@H]1O[C@H](CO[C@@H]2OC[C@@H](O)[C@H](O)[C@H]2O)[C@@H](O)[C@H](O)[C@H]1O)[C@H]1CC[C@]2(C)[C@@H]1[C@H](O)C[C@@H]1[C@@]3(C)CC[C@H](O[C@@H]4O[C@H](CO)[C@@H](O)[C@H](O)[C@H]4O[C@@H]4O[C@H](CO)[C@@H](O)[C@H](O)[C@H]4O)C(C)(C)[C@@H]3CC[C@]12C
inactive: Potency [1] | Potency [2] | Potency [3] | Potency [4] | Potency [5]

COc1cccc2c1CCC[C@H]2CN(C)CCc1ccc2ccoc2c1
inactive: Potency [1] | Potency [2] | Potency [3] | Potency [4] | Potency [5]

COc1ccccc1[C@@H]1C2=C(CC(C)(C)CC2=O)Nc2n[nH]c(C(F)(F)F)c21
inactive: Potency [1] | Potency [2] | Potency [3] | Potency [4] | Potency [5]

CCCCN(CCCC)C(=O)CN1C[C@H](c2ccc3c(c2)OCO3)[C@@H](C(=O)O)[C@@H]1c1ccc(OC)cc1
inactive: Potency [1] | Potency [2] | Potency [3] | Potency [4] | Potency [5]

CC(=O)O[C@H](C[C@@H](C)[C@H]1C(=O)[C@H](O)[C@@]2(C)[C@@H]3CCC4C(C)(C)[C@@H](O[C@@H]5OC[C@H](O)[C@H](O)[C@H]5O)CC[C@@]45C[C@@]35CC[C@]12C)[C@@H]1OC1(C)C (stereo not given in full)
inactive: Potency [1] | Potency [2] | Potency [3] | Potency [4] | Potency [5]

CC1OC(O[C@H]2[C@@H](O)C[C@@]3(C)C([C@H](O)C[C@]4(C)C3CC=C3C5CC(C)(C)CC[C@]5(C(=O)OC5OC(CO)C(O)C(O)C5OC5OCC(OC6OCC(OC7OCC(O)C(O)C7O)C(O)C6O)C(OC6OCC(O)(CO)C6O)C5O)CC[C@]34C)[C@]2(C)CO)C(O)C(O)C1O (stereo not given in full)
inactive: activity, negative = inhibition [1] -3.12% [at 9.52 µM] | activity change, negative = inhibition [2] -6.84% [at 9.73 µM] | activity change, negative = inhibition [3] 2.08% [at 11.6 µM] | activity change, negative = thiol reactive [4] 280% [at 11.5 µM] | activity, negative = inhibition [5] 3.85% [at 11.6 µM]

CC1CCC2C(C)(C)C(O)CCC2(C)C12Cc1c(O)cc3c(c1O2)CN(C(CCC(N)=O)C(=O)O)C3=O (stereo not given)
inactive: Potency [1] | Potency [2] | Potency [3] | Potency [4] | Potency [5]

COc1c(C)c(OCC=C(C)C)cc2c1C(=O)NC2=O
inactive: Potency [1] | Potency [2] | Potency [3] | Potency [4] | Potency [5]

FC(F)(F)c1cc(C(F)(F)F)c2ccc3nc(-c4nnco4)cn3c2n1
inactive: Potency [1] | Potency [2] | Potency [3] | Potency [4] | Potency [5]

O=C(O[C@H]1[C@@H]2C[C@@H]3OC[C@@](O)([C@H]2[C@H](O[C@@H]2O[C@H](CO)[C@@H](O)[C@H](O)[C@H]2O)O3)[C@@H]1O)c1ccccc1
inactive: Potency [1] | Potency [2] | Potency [3] | Potency [5]
active: Potency [4] 5.19 µM

COc1cc(/C=C/C(=O)O[C@H]2[C@H](O)[C@@H](CO)O[C@@]2(CO)O[C@H]2O[C@H](COC(=O)c3ccc(O)cc3)[C@@H](O)[C@H](O)[C@H]2O)cc(OC)c1OC
inactive: Potency [1] | Potency [2] | Potency [3] | Potency [4] | Potency [5]

CC1=CC(=O)C[C@H]2[C@@H]1CC[C@@H](C)[C@]21CO[C@H](c2ccoc2)C1=O
inactive: Potency [1] | Potency [2] | Potency [3] | Potency [4] | Potency [5]

NC(Cc1c[nH]c2ccccc12)C(=O)NC(CCC(=O)O)C(=O)O (stereo not given)
inactive: Potency [1] | Potency [2] | Potency [3] | Potency [4] | Potency [5]

C[C@]12CCC(=O)C=C1[C@@H](O)C[C@@H]1[C@@H]2[C@@H](O)C[C@@]2(C)[C@H]1CC[C@]2(O)C(=O)CO
inactive: Potency [1] | Potency [2] | Potency [3] | Potency [4] | Potency [5]

C=C1CCC2C(C)(C)CC(=O)CC2(C)C1CCC(C)CCOC(C)=O (stereo not given)
inactive: Potency [1] | Potency [2] | Potency [3] | Potency [4] | Potency [5]

C/C=C(\C)C(=O)O[C@H]1[C@H](O)[C@]2(COC(C)=O)[C@H](O)C[C@]3(C)C(=CCC4[C@@]5(C)CC[C@H](O[C@@H]6O[C@H](C(=O)O)[C@@H](O[C@@H]7O[C@H](CO)[C@@H](O)[C@H](O)[C@H]7O)[C@H](O)[C@H]6O[C@@H]6O[C@H](CO)[C@@H](O)[C@H](O)[C@H]6O)[C@](C)(CO)C5CC[C@]43C)[C@@H]2CC1(C)C (stereo not given in full)
inactive: Potency [1] | Potency [2] | outcome [3] inactive [at 11.6 µM] | activity change, negative = thiol reactive [4] 113% [at 11.5 µM] | activity, negative = inhibition [5] 4.32% [at 11.6 µM]

O=C(CCCCc1ccc2ccccc2c1)C(F)(F)F
inactive: Potency [1] | Potency [2] | Potency [3] | Potency [4] | Potency [5]

Cc1ccc(C(=O)Nc2ccc(Oc3cc4cnn(C)c4cc3-c3cn[nH]c3)c(F)c2)c(=O)n1-c1ccc(F)cc1
inactive: Potency [1] | Potency [2] | Potency [3] | Potency [4] | Potency [5]

C[C@@H]1C(=O)O[C@H]2CC34[C@H]5C[C@@H](C(C)(C)C)C36[C@@H](OC(=O)[C@@H]6O)O[C@@]4(C(=O)O5)[C@]21O (stereo not given in full)
inactive: Potency [1] | Potency [2] | Potency [3] | Potency [4] | Potency [5]

C[C@@H]1O[C@@H](OC[C@H]2O[C@@H](OCC3CCC4CC3C4(C)C)[C@H](O)[C@@H](O)[C@@H]2O)[C@H](O)[C@H](O)[C@H]1O (stereo not given in full)
inactive: Potency [1] | Potency [2] | Potency [3] | Potency [5]
active: Potency [4] 11.6 µM

COC(=O)C1=CO[C@@H](O[C@@H]2O[C@H](CO)[C@@H](O)[C@H](O)[C@H]2O)[C@@H]2[C@@](C)(O)[C@@H](O)C[C@]12O
inactive: Potency [1] | Potency [2] | Potency [3] | Potency [4] | Potency [5]

C=CC1C(O[C@@H]2O[C@H](CO)[C@@H](O)[C@H](O)[C@H]2O)OC=C(C(=O)OC)C1Cc1nccc2c1[nH]c1ccccc12 (stereo not given in full)
inactive: Potency [1] | Potency [2] | Potency [3] | Potency [4] | Potency [5]
